{"source": "paper PMC4336329", "about": "(PLoS ONE, 2015)", "note": "The whole screen tested about 310,000 compounds, of which about 14,000 (4.5%) showed an effect of 50% or more. Effects have a minus sign here. This is one part of a sample in which strong results are shown more often than they occur.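 Also: peak tail current of the secondary pulse compared with the same well before compound.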"}
{"biological_target": "human ether-à-go-go-related gene (hERG) potassium channel (human, UniProt Q12809)", "sequence (Q12809 whole entry, looked up)": "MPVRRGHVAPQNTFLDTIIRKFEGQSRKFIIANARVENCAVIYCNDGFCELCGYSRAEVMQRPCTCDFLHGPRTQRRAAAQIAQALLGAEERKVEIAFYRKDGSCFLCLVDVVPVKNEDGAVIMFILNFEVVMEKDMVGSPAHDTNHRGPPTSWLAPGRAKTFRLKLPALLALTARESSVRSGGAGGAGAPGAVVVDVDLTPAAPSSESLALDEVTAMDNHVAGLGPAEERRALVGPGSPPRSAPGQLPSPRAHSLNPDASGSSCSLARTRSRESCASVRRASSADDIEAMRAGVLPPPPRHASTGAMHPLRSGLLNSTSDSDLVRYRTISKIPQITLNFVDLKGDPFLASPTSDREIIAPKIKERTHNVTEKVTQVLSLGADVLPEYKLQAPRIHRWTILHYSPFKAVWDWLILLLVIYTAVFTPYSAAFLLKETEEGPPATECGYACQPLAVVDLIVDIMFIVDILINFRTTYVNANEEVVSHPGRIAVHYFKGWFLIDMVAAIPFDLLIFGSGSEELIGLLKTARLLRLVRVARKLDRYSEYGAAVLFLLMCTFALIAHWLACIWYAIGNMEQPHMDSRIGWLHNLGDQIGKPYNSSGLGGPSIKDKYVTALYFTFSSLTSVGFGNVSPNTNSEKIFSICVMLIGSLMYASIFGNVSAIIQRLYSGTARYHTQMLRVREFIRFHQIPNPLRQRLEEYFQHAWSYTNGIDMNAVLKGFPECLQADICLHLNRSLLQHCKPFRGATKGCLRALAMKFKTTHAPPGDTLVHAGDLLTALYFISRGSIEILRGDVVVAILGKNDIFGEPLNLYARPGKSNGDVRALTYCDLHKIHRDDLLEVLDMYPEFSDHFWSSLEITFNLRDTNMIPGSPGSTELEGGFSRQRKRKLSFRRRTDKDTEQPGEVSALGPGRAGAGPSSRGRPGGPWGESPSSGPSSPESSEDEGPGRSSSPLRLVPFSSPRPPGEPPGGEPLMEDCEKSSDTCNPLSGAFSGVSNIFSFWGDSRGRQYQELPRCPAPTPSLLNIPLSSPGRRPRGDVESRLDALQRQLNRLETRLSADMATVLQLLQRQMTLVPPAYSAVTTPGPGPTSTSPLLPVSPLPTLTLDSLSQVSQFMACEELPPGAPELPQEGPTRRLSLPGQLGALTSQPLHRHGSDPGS", "test": "primary screen, population patch clamp on CHO cells stably expressing hERG; higher = less effect of the substance", "units": {"hERG current change (%, negative = inhibition) at 10uM": "%"}}
{"molecule": "COc1ccc(Nc2nc(C)c(-c3ccccc3)s2)cc1", "hERG current change (%, negative = inhibition) at 10uM": 14.9}
{"molecule": "COC(=O)c1nn(-c2ccc(-c3ccccc3)cc2)cc1O", "hERG current change (%, negative = inhibition) at 10uM": -3.85}
{"molecule": "COc1cc(C(CC(=O)Nc2ccccn2)N2Cc3ccccc3C2=O)cc(OC)c1OC", "note": "(centres unmarked)", "hERG current change (%, negative = inhibition) at 10uM": -11.5}
{"molecule": "Cc1ccc(Nc2nnc(SCC(=O)Nc3ncc(S(=O)(=O)c4ccc([N+](=O)[O-])cc4)s3)s2)cc1", "hERG current change (%, negative = inhibition) at 10uM": -14.5}
{"molecule": "CC(C(=O)O/N=C(\\N)c1cccnc1)c1ccc([N+](=O)[O-])cc1", "note": "(centres unmarked)", "hERG current change (%, negative = inhibition) at 10uM": -56.8}
{"molecule": "CN(C)Cc1c(C(=O)N/N=C/c2ccncc2)nnn1-c1nonc1N", "hERG current change (%, negative = inhibition) at 10uM": 3.67}
{"molecule": "CCN1CCN(c2cc(C)c3cc(NC(=O)c4cccnc4Cl)ccc3n2)CC1", "hERG current change (%, negative = inhibition) at 10uM": -6.83}
{"molecule": "O=C(NC(=S)NC1CCCCC1)c1ccccc1", "hERG current change (%, negative = inhibition) at 10uM": 1.5}
{"molecule": "CC(C)=CCN1CCN(Cc2cccn2-c2ccccn2)CC1CCO", "note": "(centres unmarked)", "hERG current change (%, negative = inhibition) at 10uM": -55.4}
{"molecule": "N=c1c(C(=O)NCc2ccco2)cc2c(=O)n3ccccc3nc2n1Cc1ccccc1", "hERG current change (%, negative = inhibition) at 10uM": -79.3}
{"molecule": "COCCCn1c(=N)c(C(=O)NC2CCCCC2)cc2c(=O)n3ccccc3nc21", "hERG current change (%, negative = inhibition) at 10uM": -78.8}
{"molecule": "Cc1ccc(N2CCC(N3CCN(C)C(CCO)C3)CC2)cc1", "note": "(centres unmarked)", "hERG current change (%, negative = inhibition) at 10uM": 12.8}
{"molecule": "COc1ccc(C)cc1NC(=O)NC1CCN(Cc2ccccc2)CC1", "hERG current change (%, negative = inhibition) at 10uM": -31.4}
{"molecule": "O=C(c1ccc(CS(=O)(=O)c2ccc(Br)cc2)o1)N1CCN(c2ccccn2)CC1", "hERG current change (%, negative = inhibition) at 10uM": -36}
{"molecule": "CCc1ccc(NC(=O)c2cc(C(C)C)on2)cc1", "hERG current change (%, negative = inhibition) at 10uM": -27.3}
{"molecule": "CN(C(=O)c1ccc(OC2CCN(CCc3ccccc3)CC2)cc1)C1CCCCC1", "hERG current change (%, negative = inhibition) at 10uM": -63.5}
{"molecule": "CC(C)Cn1c(N)c(C(=O)COC(=O)C2CC(=O)N(c3ccc4c(c3)OCCO4)C2)c(=O)n(C)c1=O", "note": "(centres unmarked)", "hERG current change (%, negative = inhibition) at 10uM": -52.6}
{"molecule": "CC1(OC(=O)CCc2ccccc2)C(=O)C=C2C=C(c3ccc(C#N)cc3)N(Cc3ccco3)C=C2C1=O", "note": "(centres unmarked)", "hERG current change (%, negative = inhibition) at 10uM": -38.9}
{"molecule": "O=C(/C=C/c1ccccc1)N1CCC(N2CCC(C(=O)N3CCOCC3)CC2)CC1", "hERG current change (%, negative = inhibition) at 10uM": -23.4}
{"molecule": "Nc1nc2ccccc2cc1S(=O)(=O)c1ccccc1", "hERG current change (%, negative = inhibition) at 10uM": 16}
{"molecule": "CC(=O)N(CCC(Cc1ccccc1)c1ccco1)Cc1ccco1", "note": "(centres unmarked)", "hERG current change (%, negative = inhibition) at 10uM": -28.4}
{"molecule": "COc1ccc(N2CCN(S(=O)(=O)/C=C/c3ccccc3)CC2)cc1", "hERG current change (%, negative = inhibition) at 10uM": 1.54}
{"molecule": "O=c1c2ccccc2nc(-c2ccccc2)n1Cc1ccc(Cl)cc1", "hERG current change (%, negative = inhibition) at 10uM": -15.7}
{"molecule": "Cc1ccnc(NC(=O)c2cccc(S(=O)(=O)N3CCCc4ccccc43)c2)c1", "hERG current change (%, negative = inhibition) at 10uM": -1.95}
{"molecule": "CCN1CCCC1CNC(=O)c1cc2ccc(OC)cc2[nH]1", "note": "(centres unmarked)", "hERG current change (%, negative = inhibition) at 10uM": -12.4}
{"molecule": "O=C(N/C(=C\\c1cccs1)C(=O)N1CCOCC1)c1cccs1", "hERG current change (%, negative = inhibition) at 10uM": -9.07}
{"molecule": "COc1ccc(CN2CCNC(=O)C2CC(=O)NC2CCCCCCC2)cc1C", "note": "(centres unmarked)", "hERG current change (%, negative = inhibition) at 10uM": 15.8}
{"molecule": "COc1ccc(F)cc1C(=O)C1CCCN(Cc2ccc3c(c2)OCCO3)C1", "note": "(centres unmarked)", "hERG current change (%, negative = inhibition) at 10uM": -54.3}
{"molecule": "O=C(CN(c1ccccc1)S(=O)(=O)c1ccccc1)N1CCN(Cc2ccc3c(c2)OCO3)CC1", "hERG current change (%, negative = inhibition) at 10uM": -33.4}
{"molecule": "COc1cc(C)c(Br)cc1S(=O)(=O)NCc1ccccc1", "hERG current change (%, negative = inhibition) at 10uM": 12.9}
{"molecule": "Clc1cccc(OCCN2CCN(CCOc3cccc(Cl)c3)CC2)c1", "hERG current change (%, negative = inhibition) at 10uM": -70.8}
{"molecule": "CCCCc1n(CC(=O)c2ccc(Cl)cc2)c2ccccc2[n+]1C.[Br-]", "hERG current change (%, negative = inhibition) at 10uM": 8.02}
{"molecule": "O=C(COC(=O)c1ccccc1F)Nc1cc(S(=O)(=O)N2CCOCC2)ccc1N1CCCC1", "hERG current change (%, negative = inhibition) at 10uM": -13.5}
{"molecule": "COc1ccccc1OCCNC(=O)C1CC(=O)N(Cc2ccccc2)C1", "note": "(centres unmarked)", "hERG current change (%, negative = inhibition) at 10uM": -10.2}
{"molecule": "O=S(=O)(Nc1cccc2cn[nH]c12)c1ccc(F)cc1", "hERG current change (%, negative = inhibition) at 10uM": -5.83}
{"molecule": "C/C(Cl)=C/Cn1c(SCC(C)C)nc2c1c(=O)[nH]c(=O)n2C", "hERG current change (%, negative = inhibition) at 10uM": 15.2}
{"molecule": "O=C(Nc1cccc(S(=O)(=O)Nc2ccccc2Cl)c1)c1ccc(Cl)nc1", "hERG current change (%, negative = inhibition) at 10uM": -8.9}
{"molecule": "COc1cc(C(=S)N2CCOCC2)cc(OC)c1OC(=O)c1ccc([N+](=O)[O-])cc1[N+](=O)[O-]", "hERG current change (%, negative = inhibition) at 10uM": -4.69}
{"molecule": "CCOc1cc(Br)ccc1S(=O)(=O)NCc1ccccc1", "hERG current change (%, negative = inhibition) at 10uM": -30.3}
{"molecule": "Cc1noc(NS(=O)(=O)c2ccc(NC(=O)C34CCC(CC3)C4)cc2)c1C", "hERG current change (%, negative = inhibition) at 10uM": -9.55}
{"molecule": "CCCN1CCN(C(c2cc3cc(OCC)ccc3[nH]c2=O)c2nnnn2C2CCCCC2)CC1", "note": "(centres unmarked)", "hERG current change (%, negative = inhibition) at 10uM": -46.4}
